{
  "source": "PubChem BioAssay AID504408",
  "about": "(Broad Institute, 2011)",
  "note": "About 5,200 (1.7%) of roughly 300,000 compounds were called active. This is one part of a sample in which actives are shown more often than they occur. Unmarked numbers belong to inactive results.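 Rule for the calls: active = mean replicate activation of at least 50% with a set share of replicates each reaching 50%; inconclusive = only one of those two conditions met; inactive = mean below 50% and too few replicates reaching it.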",
  "data": [
    {"experiment": "HSF-1 activators, primary screen, NIH3T3-HGL cells, MG132 stress, luminescence, single point (AID 504408);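 note: 0% = median of the neutral control wells and 100% = twice that signal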", "conditions": "NIH3T3-HGL HSF-1 luciferase reporter, MG132, 8 h; at 9 µM; hits give high values; 100% = twice DMSO control signal", "values": [
      {"molecule": "COc1ccc(S(=O)(=O)N2CCOCC2)cc1NC(=O)COc1ccccc1", "activation": "-3.48%"},
      {"molecule": "Cc1ccc(S(=O)(=O)N(Cc2cccc([N+](=O)[O-])c2)C(=O)N2CCN(C)CC2)cc1", "activation": "17.1%"},
      {"molecule": "COc1ccc(C(=O)NCC(c2ccco2)N2CCc3ccccc32)cc1OC", "note": "(stereo not drawn)", "activation": "2.97%"},
      {"molecule": "Cc1ccc(O)c(NC(=S)NC(=O)COc2ccc(Br)cc2)c1", "activation": "12.4%"},
      {"molecule": "Cc1c(C)n2c(SCC(=O)NC3CCCC3)nnc2[nH]c1=O", "activation": "-15.2%"},
      {"molecule": "CCC(C)NC(=O)C1c2ccccc2C(=O)N1Cc1ccccc1", "note": "(stereo not drawn)", "activation": "16.4%"},
      {"molecule": "COc1cccc(NC(=S)NC(=O)c2c(Cl)c(C)nn2C)c1", "activation": "60.9% (active)"},
      {"molecule": "Nc1ccc(C(=O)N2CCN(S(=O)(=O)c3ccc(Cl)cc3)CC2)cc1[N+](=O)[O-]", "activation": "17.9%"},
      {"molecule": "CC(=O)c1sc(N/N=C\\c2ccc(C)cc2)nc1C", "activation": "38.3%"},
      {"molecule": "Cc1cc(C)c(-c2csc(NC(=O)CCCc3nc4ccccc4c(=O)[nH]3)n2)c(C)c1", "activation": "-6.87%"},
      {"molecule": "Cc1ccccc1CSCC(=O)NC(=O)NC(C)(C)C", "activation": "5.08%"},
      {"molecule": "COc1ccc(/C=C/C(=O)OCC(=O)Nc2cccc(Oc3ccccc3)c2)c(OC)c1", "activation": "35.6%"},
      {"molecule": "CCCCn1c(N)c(N(CC(C)C)C(=O)c2ccc(Br)o2)c(=O)[nH]c1=O", "activation": "-5.41%"},
      {"molecule": "COCCN(C(=O)COC(=O)Cc1cccc(OC)c1)c1c(N)n(Cc2ccccc2)c(=O)[nH]c1=O", "activation": "2.54%"},
      {"molecule": "CNC(=O)c1ccc(NC(=O)c2cccc(C(F)(F)F)c2)cc1", "activation": "9.95%"},
      {"molecule": "C=CCOc1ccc(/C=C/C(=O)OCC(=O)NCC2CCCO2)cc1", "note": "(stereo not drawn)", "activation": "-21.7%"},
      {"molecule": "CCC(c1nnnn1Cc1ccco1)N(CCc1ccccc1)Cc1cc2ccc(OC)cc2[nH]c1=O", "note": "(stereo not drawn)", "activation": "9.84%"},
      {"molecule": "Cc1cc(C(=O)N/N=C/c2ccccc2[N+](=O)[O-])c(C)o1", "activation": "58.5% (active)"},
      {"molecule": "NC(=O)c1ccsc1NC(=O)c1ccco1", "activation": "26.5%"},
      {"molecule": "COc1ccc(S(=O)(=O)Nc2ccc3oc(C)c(C(C)=O)c3c2)cc1", "activation": "-13%"},
      {"molecule": "O=C(Nc1ccccc1)c1ccco1", "activation": "11.5%"},
      {"molecule": "CCCCOc1ccc(-c2nnc(-c3ccco3)o2)cc1", "activation": "79.3% (active)"},
      {"molecule": "COc1ccc(CNC(=O)C(=O)N2CCC3(CC2)OCCN3S(=O)(=O)c2ccc(C)cc2)cc1", "activation": "2.08%"},
      {"molecule": "CCOC(=O)c1c(NC(=O)CN2C(=O)NC3(CCC(C)CC3)C2=O)sc(C)c1CC", "note": "(stereo not drawn)", "activation": "2.47%"},
      {"molecule": "CC1(C)CCSC(/C=C/c2ccccc2)=N1", "activation": "172% (active)"},
      {"molecule": "Cc1ccc(C(=O)/C=C/c2c(C)nn(-c3ccccc3)c2Cl)cc1", "activation": "42.3%"},
      {"molecule": "Cc1nn(C)cc1C(=O)c1ccccc1", "activation": "5.22%"},
      {"molecule": "O=C1[C@H]2[C@@H](c3ccc(F)cc3)N3C(=O)N(c4ccc(C(F)(F)F)cc4)C(=O)[C@@]3(Cc3ccccc3)[C@H]2C(=O)N1C1CCCCC1", "activation": "-4.57%"},
      {"molecule": "CN(C(=O)COC(=O)c1ccc(Br)o1)c1c(N)n(Cc2ccccc2)c(=O)[nH]c1=O", "activation": "5.07%"},
      {"molecule": "COc1ccc(S(=O)(=O)Nc2ccc3c(c2)OCO3)cc1Cl", "activation": "-5.83%"},
      {"molecule": "CCCCCN(C(=O)CCC(=O)OCCOc1ccc(OC)cc1)c1c(N)n(CCCC)c(=O)[nH]c1=O", "activation": "2.74%"},
      {"molecule": "COc1cc(/C=N\\Nc2ccc([N+](=O)[O-])cn2)ccc1OCC(=O)O", "activation": "0.194%"},
      {"molecule": "O=C(COC(=O)c1ccccc1SCC(=O)N1CCCC1)Nc1ccccc1OC(F)F", "activation": "5.14%"},
      {"molecule": "O=C(CCC(=O)OCc1ccc(Cl)cc1)Nc1ccccc1", "activation": "10.6%"},
      {"molecule": "Cc1ccc(/C=C/C(=O)Nc2ccc([N+](=O)[O-])c(NC(=O)/C=C/c3ccc(C)o3)c2)o1", "activation": "73% (active)"},
      {"molecule": "CCOC(=O)N1CCN(Cc2nc3cc(NC(C)=O)ccc3n2C)CC1", "activation": "-12.5%"},
      {"molecule": "CCN(CC(=O)Nc1ccc(NC(C)=O)cc1)C(=O)C1CC(=O)N(Cc2ccc(C)cc2)C1", "note": "(stereo not drawn)", "activation": "3.94%"},
      {"molecule": "CCN1C(=O)[C@@H]2[C@@H](c3ccc(-c4cccc(Cl)c4)cc3)N3CCC[C@@]3(C(=O)OC)[C@@H]2C1=O", "activation": "15%"},
      {"molecule": "Cc1ccc2c(NC(=O)C3CC3)cccc2n1", "activation": "-0.793%"},
      {"molecule": "Cc1nc(-c2ccc(Cl)cc2)sc1C(=O)NN", "activation": "-2.26%"},
      {"molecule": "N#Cc1ccc(C2N=C(c3ccccc3)NO2)cc1", "note": "(stereo not drawn)", "activation": "56.2% (active)"},
      {"molecule": "Cc1cc(C)cc(N(CC(=O)NCCSCc2ccco2)S(C)(=O)=O)c1", "activation": "9.37%"},
      {"molecule": "OC(c1nc2ccccc2[nH]1)C(O)C(O)C(O)c1nc2ccccc2[nH]1", "note": "(stereo not drawn)", "activation": "1.21%"},
      {"molecule": "O=C(NCCS(=O)(=O)N1CCN(c2ccccc2)CC1)c1ccco1", "activation": "4.49%"},
      {"molecule": "CCOC(=O)c1c(C)nc2c(c1C)c(=O)oc1ccccc12", "activation": "36.6%"},
      {"molecule": "COc1ccc(S(=O)(=O)N2CCCCC2)cc1NC(=O)COc1ccccc1", "activation": "4.76%"},
      {"molecule": "Cc1ccc(Nc2nc(-c3ccc(O)cc3O)cs2)nc1", "activation": "-44.2%"},
      {"molecule": "CN(C1CCS(=O)(=O)C1)S(=O)(=O)c1ccc2ccccc2c1", "note": "(stereo not drawn)", "activation": "-4.34%"},
      {"molecule": "Cc1ccc(C(=O)OCC(=O)N2CC(C)CC(C)C2)cc1S(=O)(=O)N1CCCCC1", "note": "(stereo not drawn)", "activation": "1.62%"},
      {"molecule": "c1ccc(-c2c[nH]c(-c3ccccc3)c2)cc1", "activation": "-83.8%"},
      {"molecule": "Nn1cnnc1N/N=C/c1cc([N+](=O)[O-])c(Cl)cc1Cl", "activation": "56.4% (active)"},
      {"molecule": "CC(=O)Nc1ccc(N2C(=O)C3C4C=CC(CC4)C3C2=O)cc1", "note": "(stereo not drawn)", "activation": "6.25%"},
      {"molecule": "CC1CCC(NC(=O)CNC(=O)c2ccc3ccccc3c2)CC1", "note": "(stereo not drawn)", "activation": "26.1%"},
      {"molecule": "CCN(C(=O)CSc1ncnc2c1cnn2-c1ccccc1)C1CCS(=O)(=O)C1", "note": "(stereo not drawn)", "activation": "-4.69%"},
      {"molecule": "Cc1ccc(OC(=O)c2cc3ccccc3o2)cc1", "activation": "5.61%"},
      {"molecule": "Cn1cccc1C(=O)OCC(=O)c1ccc(Br)s1", "activation": "-97.9%"},
      {"molecule": "COC(=O)c1c(C)[nH]c(C(=O)/C=C/c2ccc(Cl)cc2)c1C", "activation": "75.6% (active)"},
      {"molecule": "O=C(Nc1cccc([N+](=O)[O-])c1)Nc1ccc(Cl)cn1", "activation": "-5.81%"},
      {"molecule": "Cc1noc(C)c1COc1ccccc1C(=O)N(C)CC(=O)Nc1cccc(F)c1", "activation": "-1.32%"},
      {"molecule": "COc1ccc(C2CC(c3cccs3)=NN2c2nc(C)c(C(C)=O)s2)cc1OC", "note": "(stereo not drawn)", "activation": "149% (active)"},
      {"molecule": "O=[N+]([O-])c1ccc(O)c(/C=N/Nc2ccccc2[N+](=O)[O-])c1", "activation": "-10.2%"},
      {"molecule": "CCNc1nc(NCC)nc(N/N=C/c2ccc(O)c(OC)c2)n1", "activation": "-8.51%"},
      {"molecule": "Cc1ccc(/C=C/C(=O)Nc2cc(S(=O)(=O)N3CCCCCC3)ccc2OCC(F)(F)F)o1", "activation": "2.76%"},
      {"molecule": "Cc1cc(C)c2nc(NC(=O)C3CCCO3)sc2c1", "note": "(stereo not drawn)", "activation": "61.5% (active)"},
      {"molecule": "CN(C)c1ccnc(Oc2ccc(F)cc2)c1C#N", "activation": "3.38%"},
      {"molecule": "S=C(c1ccccc1)N1CCCC1", "activation": "0.831%"},
      {"molecule": "C=CCN1C(=O)C(Cc2ccc(OCC)cc2)SC1=Nc1ccc(C(=O)O)cc1", "note": "(stereo not drawn)", "activation": "58.5% (active)"},
      {"molecule": "O=C(Nc1ccc(NC(=O)c2ccco2)c(Cl)c1)c1cccc([N+](=O)[O-])c1", "activation": "0.794%"},
      {"molecule": "CC1(c2ccc(Cl)cc2Cl)NC(=O)N(CC(=O)Nc2cccnc2Cl)C1=O", "note": "(stereo not drawn)", "activation": "-7.46%"},
      {"molecule": "COc1ccc(OC)c(S(=O)(=O)N2CCCC(C(=O)N3CCC(C(N)=O)CC3)C2)c1", "note": "(stereo not drawn)", "activation": "-0.348%"},
      {"molecule": "C1=C(CCNc2ncnc3c2cnn3-c2ccccc2)CCCC1", "activation": "61.4% (active)"},
      {"molecule": "COc1ccc(-c2nc3ccccc3c(=O)n2CCc2ccc(O)cc2)cc1", "activation": "29.5%"},
      {"molecule": "Cc1ccn2c(=O)nc(SCC(=O)NCc3ccc4c(c3)OCO4)nc2c1", "activation": "-9.78%"},
      {"molecule": "CCOc1ccc(NC(=O)CN(C)C(=O)c2c(C)noc2C)cc1OCC", "activation": "8.14%"},
      {"molecule": "CCN(CC(=O)NCc1cccs1)C(=O)c1ccc(OC)c(S(=O)(=O)N2CCOCC2)c1", "activation": "-5.75%"},
      {"molecule": "CCOc1ccc(NC(=S)N2CCCCCC2)cc1", "activation": "65.8% (active)"},
      {"molecule": "CCOc1ccc(CCNC(=O)COC(=O)CCS(=O)(=O)c2ccc(C)cc2)cc1OCC", "activation": "1.98%"},
      {"molecule": "CC(=NCc1ccco1)C1=C(O)c2ccccc2C1=O", "activation": "106% (active)"},
      {"molecule": "[O-][n+]1ccc(OCc2ccccc2)cc1", "activation": "-6.48%"},
      {"molecule": "O=S(=O)(Nc1ccc(-c2ccc(N3CCOCC3)nn2)cc1)c1cc(Cl)ccc1Cl", "activation": "12.9%"},
      {"molecule": "CC(OC(=O)c1ccc(-n2cnnn2)cc1)C(=O)NCc1ccccc1", "note": "(stereo not drawn)", "activation": "-14%"},
      {"molecule": "COc1ccc2c(c1)CCc1c(C(=O)N3CCCC3)noc1-2", "activation": "54.9% (active)"},
      {"molecule": "CCCCC(=O)Nc1cc(C)c2c(=O)oc3ccccc3c2n1", "activation": "6.46%"},
      {"molecule": "Cn1c(CCN2CCCC2)nc2cc(NS(=O)(=O)c3ccccc3)ccc21", "activation": "-1.14%"},
      {"molecule": "O=[N+]([O-])c1ccccc1S(=O)(=O)Nc1cccc2cccnc12", "activation": "144% (active)"},
      {"molecule": "Cc1ccc(NNC(=O)c2cccs2)cc1Cl", "activation": "69.2% (active)"},
      {"molecule": "Cn1cnnc1SCc1nnc(-c2ccccc2Br)o1", "activation": "1.6%"},
      {"molecule": "O=C(NCCS(=O)(=O)NCc1ccc(F)cc1)c1ccccc1", "activation": "2.75%"},
      {"molecule": "COc1ccccc1CCNC(=O)C(=O)NCCC1CCCCN1S(=O)(=O)c1cccs1", "note": "(stereo not drawn)", "activation": "18%"},
      {"molecule": "O=[N+]([O-])c1c(NCCO)cc(Sc2nc3ccccc3s2)c2nonc12", "activation": "229% (active)"},
      {"molecule": "CCC(c1nnnn1Cc1ccccc1)N(Cc1cc2cc(OC)ccc2[nH]c1=O)CC1CCCO1", "note": "(stereo not drawn)", "activation": "17.4%"},
      {"molecule": "CCOC(=O)C1=C(CN2CCc3ccccc32)NC(=O)NC1c1cccc([N+](=O)[O-])c1", "note": "(stereo not drawn)", "activation": "39.3%"},
      {"molecule": "Cc1ccc(S(=O)(=O)N2CCC(C(=O)OCC(=O)N(C)c3ccccc3)CC2)cc1C", "activation": "-10.4%"}
    ]}
  ]
}
